B1: PhoQ; a variant is named by its letters at X, in order, P23837 (parent)
chain: MKKLLRLFFPLSLRVRFLLATAAVVLVLSLAYGMVALIGYSVSFDKTTFRLLRGESNLFYTLAKWENNKLHVELPENIDKQSPTMTLIYDENGQLLWAQRDVPWLMKMIQPDWLKSNGFHEIEADVNDTSLLLSGDHSIQQQLQEVREDDDDAEMTHSVAVNVYPATSRMPKLTIVVVDTIPVELKSSYMVWSWFIYVLSANLLLVIPLLWVAAWWSLRPIEALAKEVRELEEHNRELLNPATTRELTSLVRNLNRLLKSERERYDKYRTTLTDLTHSLKTPLXXLQXXLRSLRSEKMSVSDAEPVMLEQISRISQQIGYYLHRASMRGGTLLSRELHPVAPLLDNLTSALNKVYQRKGVNISLDISPEISFVGEQNDFVEVMGNVLDNACKYCLEFVEISARQTDEHLYIVVEDDGPGIPLSKREVIFDRGQRVDTLRPGQGVGLAVAREITEQYEGKIVAGESMLGGARMEVIFGRQHSAPKDE

Over roughly 140,000 sequences, “enrichment ratio after two sorts for PhoP signalling” has its median near 0; the highest 2% begin near 11. Shown is part of a subset that was picked to be rich in the highest values. A value given as a limit tells only on which side of the number the result lay.

This experiment covers variants of B1. In words: enrichment ratio after two sorts for PhoP signalling (ratio (wild type AVST 3.29)); higher = more functional. As to conditions: with PhoP (E. coli).
RVHQ: the enrichment ratio is ≤ 0.25.

On to SHNI, for which the enrichment ratio stood at 8.22. On to NHNI, for which the enrichment ratio is ≤ 0.25. Then THNI, with 14.1; and NHNL, with ≤ 0.25; and YHNL, with ≤ 0.25. Under THNL stands 12.7; under YPKW, ≤ 0.25; under AGAF, 3.66. Under TPRL stands ≤ 0.25; under GHGI, ≤ 0.25; under AHGI, ≤ 0.25. On to ANGI, for which the enrichment ratio came to 22.1.

Consider MTGD, for which the enrichment ratio was ≤ 0.25. Then AIGI, with 11.8; and AGGI, with 12.9. Then YTGI, with ≤ 0.25; and ANHA, with ≤ 0.25; and MTGI, with 11.7.

With AGFP, the enrichment ratio was ≤ 0.25. For VHGI, the enrichment ratio is ≤ 0.25. Then GNGI, with ≤ 0.25; and IIYR, with ≤ 0.25.

In the case of DKAR, the enrichment ratio is ≤ 0.25. Under LMEW stands ≤ 0.25; under VFIY, ≤ 0.25.

As for TSGI, the enrichment ratio was determined as 12.8.

With ATGS, the enrichment ratio was found to be 5.38.

For the variant MMGI, the enrichment ratio is ≤ 0.25. Take ATGI: the enrichment ratio turned out to be 13.1. Under TTGI stands 9.44.

Take KSGI: the enrichment ratio was ≤ 0.25. Under TMGI stands 20.6; under KCGI, ≤ 0.25. Turning to TMFP, the enrichment ratio was ≤ 0.25. For the variant MGHD, the enrichment ratio is ≤ 0.25.

With TSDS, the enrichment ratio turned out to be 0.648. Under FMNE stands ≤ 0.25; under SRAQ, ≤ 0.25; under TEAQ, 28. Take SEAQ: the enrichment ratio was found to be 13.7.

Turning to NEAQ, the enrichment ratio was ≤ 0.25. Then QEAQ, with ≤ 0.25; and SLAQ, with 3.9.

In the case of LILM, the enrichment ratio was ≤ 0.25. Then MPQI, with ≤ 0.25. As for IQHE, the enrichment ratio was ≤ 0.25.

As to EPTW, the enrichment ratio was ≤ 0.25.

For NMAC, the enrichment ratio was ≤ 0.25. Under NNAC stands ≤ 0.25; under GMAC, ≤ 0.25; under CMAC, 23.4.

On to TMAC, for which the enrichment ratio came to 28.2. Then SMAC, with 12.5; and SMTC, with 8.15. Then SMPC, with ≤ 0.25. As for KMAC, the enrichment ratio was ≤ 0.25. Under VQIW stands ≤ 0.25. Then NELI, with ≤ 0.25; and MAEF, with ≤ 0.25; and RVFY, with ≤ 0.25. Regarding SKNN, the enrichment ratio is ≤ 0.25. Then NLIQ, with ≤ 0.25.

In the case of SALY, the enrichment ratio was 11.8. On to SALK, for which the enrichment ratio worked out at 15.2. As to SPLK, the enrichment ratio was ≤ 0.25. Then NALN, with ≤ 0.25; and KALY, with ≤ 0.25. Then SAVT, with 0.95; and CALN, with 65; and KYLK, with ≤ 0.25. Under NALY stands ≤ 0.25; under SALT, 11.2.

In the case of QILN, the enrichment ratio was ≤ 0.25. Turning to SAAT, the enrichment ratio was 3.66.

As for AFGW, the enrichment ratio was ≤ 0.25. Then DHYR, with ≤ 0.25; and VAYT, with ≤ 0.25. As to QIHG, the enrichment ratio stood at 2.32. Under YSRD stands ≤ 0.25; under NFVV, ≤ 0.25. Consider SALS, for which the enrichment ratio was found to be 11.5. Under SAPA stands ≤ 0.25; under SAMS, 7.54. Under SACN stands 9.88; under SAMG, 5.01. Under SAMK stands 17.9; under SALA, 5.84; under KALN, ≤ 0.25. As for SALN, the enrichment ratio was determined as 11.9. Then SYEW, with ≤ 0.25. Then PEIY, with ≤ 0.25. Consider VINR, for which the enrichment ratio is ≤ 0.25. In the case of ELMR, the enrichment ratio was ≤ 0.25.

Take DFTI: the enrichment ratio was ≤ 0.25. Then LCMM, with 26.9; and LCWM, with ≤ 0.25.

SAMM: the enrichment ratio is 12.7. Then SYMM, with 0.307; and FQMM, with 5.91. Then SIMM, with 1.49; and SRMM, with 1.64. In the case of SPMM, the enrichment ratio is ≤ 0.25. Under TQMM stands 57.7. Turning to KFMM, the enrichment ratio was ≤ 0.25. Under NQMM stands ≤ 0.25; under SEMM, 32.5. Under PFQY stands ≤ 0.25. Then GAKN, with ≤ 0.25.

In the case of FYYW, the enrichment ratio was ≤ 0.25.

For FFHN, the enrichment ratio is ≤ 0.25. Then SYFV, with ≤ 0.25; and WNTR, with ≤ 0.25.

As to WKFY, the enrichment ratio is ≤ 0.25. Then EDEV, with ≤ 0.25; and TFAW, with ≤ 0.25.

For HTHM, the enrichment ratio is ≤ 0.25. Then YRCS, with ≤ 0.25; and RLLR, with ≤ 0.25; and YTMM, with 11.8. Consider TGMM, for which the enrichment ratio is 16. Then STMM, with 18.6; and SSMM, with 19.1; and NGMM, with ≤ 0.25. For YYMM, the enrichment ratio is ≤ 0.25. Then SWMM, with ≤ 0.25; and SQMM, with 3.97.

Take KYMM: the enrichment ratio was ≤ 0.25. Then RGMM, with ≤ 0.25.

In the case of YAMM, the enrichment ratio amounted to 3.27. With APTA, the enrichment ratio was ≤ 0.25. Under HDAK stands ≤ 0.25; under NSKR, ≤ 0.25. Then FYPF, with ≤ 0.25; and SSWP, with ≤ 0.25. Take IRWL: the enrichment ratio is ≤ 0.25. Under QACS stands ≤ 0.25; under PGDN, ≤ 0.25. Under GRMN stands ≤ 0.25. With NMLY, the enrichment ratio was ≤ 0.25.

Consider SHMM, for which the enrichment ratio was 2.18.

For NIMM, the enrichment ratio turned out to be 16. Turning to YHMM, the enrichment ratio is ≤ 0.25.

For the variant GGMM, the enrichment ratio is ≤ 0.25. As to FSMM, the enrichment ratio was 4.33. Then MMMM, with ≤ 0.25; and WIMM, with ≤ 0.25. Under QPMM stands ≤ 0.25; under FTMM, 12.1.

On to THMM, for which the enrichment ratio worked out at 17.6. With NHMM, the enrichment ratio is ≤ 0.25.

Regarding MTMM, the enrichment ratio was 59.5. Then PMCS, with ≤ 0.25.

Source of the values: a collection of fitness landscapes (doi:10.1126/science.1257360).
